Assay [1] in a line: CCTE_Deisenroth_5AR_NBTE_donor: CCTE's 5alpha-reductase NanoBRET Target Engagement Assay […], Deisenroth Lab (AID 2284319; active = hit-call score of the fitted dose curve at least 0.9, where 1 is the maximum; inactive = score below 0.9). To be noted: actives raise or lower the signal. The procedure, abridged: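 HEK293T cells transiently expressing SRD5A2-NanoLuc, exposed 5 h to chemicals (8 points, 10 nM - 29.9 uM), with testosterone tracer for the final 2 h. Donor luminescence at 460 nm read after Nano-Glo substrate plus extracellular NanoLuc inhibitor; bidirectional fit versus DMSO.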
On the technique in general: BRET reads energy transfer from a luciferase to a nearby fluorophore.

The nature of assay [2]: CCTE_Deisenroth_5AR_NBTE_acceptor: CCTE's 5alpha-reductase NanoBRET Target Engagement Assay - Autofluorescence Screen, Deisenroth Lab (AID 2284321; active = hit-call score of the fitted dose curve at least 0.9, where 1 is the maximum; inactive = score below 0.9;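 also: compound fluorescence in the acceptor channel under 460 nm excitation flags autofluorescence artifacts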). The settings on record: actives raise or lower the signal. The gist of the method:
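Acceptor fluorescence intensity was read as an artifact-detection endpoint. Test chemicals at an assumed nominal 100 uM were excited at 460 nm across three independent runs. Activity was fitted bidirectionally against DMSO.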

A further assay relates to SERPINA7 (gene 6906). The assay is described as follows: CCTE_GLTED_hTBG: CCTE's human Thyroxine-binding Globulin (TBG) Inhibition Assay, Great Lakes Toxicology and Ecology Division (GLTED) Lab (AID 2284343).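 Also: active chemicals lower fluorescence versus DMSO baseline by displacing probe.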 The gist of the method:
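Human TBG incubated 2 h with test chemical; displacement of ANSA probe read by fluorescence, 380 nm excitation/475 nm emission. Loss of signal relative to DMSO.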

Assay [3] in a line: CCTE_Mundy_HCI_iCellGluta_NOG_NeuriteLength: CCTE's Neurite Outgrowth Assay in iCellGluta cells for Neurite Length, Mundy Lab (AID 2284318). The procedure, abridged:
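Automated high-content imaging of betaIII-tubulin (Alexa Fluor-488) and Hoechst-stained cells gave neurite length, normalized to the DMSO baseline.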

Assay [4] in a line: CCTE_Mundy_HCI_iCellGluta_NOG_NeuriteCount: CCTE's Neurite Outgrowth Assay in iCellGluta cells for Neurite Count, Mundy Lab (AID 2284342).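 Also: chemical exposure about 48 hours starting 2 hours after plating.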
The test system of assay [5] is Brachyury (BRA) Protein Expression, Deisenroth Lab, TBXT (gene 6862). As to the kind of experiment: CCTE_Deisenroth_DEVTOX-GLR_legacy_Bra: (Legacy) CCTE's DevTox GLR-Endo Assay Evaluation of Brachyury (BRA) Protein Expression, Deisenroth Lab (AID 2284329; active = hit-call score of the fitted dose curve at least 0.9, where 1 is the maximum; inactive = score below 0.9). The procedure, abridged:
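Human pluripotent RUES2-GLR line was exposed twice during 48 h differentiation to a 10-point series, 1 nM - 200 uM. Fraction of Bra-positive cells was scored by imaging against pluripotent baseline and fitted after 0.2% DMSO subtraction.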

Assay [6] can be described thus: CCTE_Deisenroth_DEVTOX-GLR_legacy_CellCount: (Legacy) Viability Assessment in CCTE's DevTox GLR-Endo Assay, Deisenroth Lab (AID 2284331; active = hit-call score of the fitted dose curve at least 0.9, where 1 is the maximum; inactive = score below 0.9). To be noted: actives raise or lower the signal. The gist of the method:
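Human pluripotent RUES2-GLR cells differentiated 48 h with two 24-h-interval exposures, 10-point 1 nM–200 uM series, 0.2% DMSO. Fixed nuclei counted by high-content imaging (5 fields/well); bidirectional fit vs DMSO, n≥4.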

For assay [7], the system named is SRY-box transcription factor 17 (SOX17) Protein Expression, Deisenroth Lab, SOX17 (gene 64321). The assay is described as follows: CCTE_Deisenroth_DEVTOX-GLR_legacy_Sox17: (Legacy) CCTE's DevTox GLR-Endo Assay Evaluation of SRY-box transcription factor 17 (SOX17) Protein Expression, Deisenroth Lab (AID 2284341; active = hit-call score of the fitted dose curve at least 0.9, where 1 is the maximum; inactive = score below 0.9). To be noted: actives raise or lower the signal. The gist of the method: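 RUES2-GLR human pluripotent cells differentiated toward endoderm for 48 h, dosed twice at 24 h intervals (1 nM–200 uM, 10 points). Imaging gives % SOX17+ cells (intensity >5x BMAD above pluripotent control median); bidirectional fit versus 0.2% DMSO.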

Assay [8] concerns SRY-box transcription factor 2 (SOX2) Protein Expression, Deisenroth Lab, SOX2 (gene 6657). The assay is described as follows: CCTE_Deisenroth_DEVTOX-GLR_legacy_Sox2: (Legacy) CCTE's DevTox GLR-Endo Assay Evaluation of SRY-box transcription factor 2 (SOX2) Protein Expression, Deisenroth Lab (AID 2284346; active = hit-call score of the fitted dose curve at least 0.9, where 1 is the maximum; inactive = score below 0.9). The gist of the method: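 hPSC RUES2-GLR, 384-well; 24 h seed → 48 h endoderm differentiation, 2 doses q24h, 1 nM–200 uM. Fix, nuclear dye, 5 fields/well. Sox2+ cells/cell count; cell positive if >5x BMAD over endoderm ctrl; gain direction vs DMSO.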

The nature of assay [9]: TAMU_PeakParms_SingleDonor1434_Asystole: Texas A&M University (TAMU) 1.5-hr Human Induced Pluripotent Stem Cell (iPSC)-derived Cardiomyocytes Calcium (Ca+2) Flux Assay for Cardiotoxicity: Asystole (quiescence of beating) (AID 2284328). The gist of the method:
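Average Ca2+-flux peak frequency (beats/s) was recorded in single-donor iPSC-derived cardiomyocytes after 90 min exposure (0.2–100 uM final, 0.5% DMSO). Asystole POD set as EC95 against DMSO, no preprocessing.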

Assay [10] is described as follows: CCTE_Mundy_HCI_iCellGluta_NOG_NeuronCount: CCTE's Neurite Outgrowth Assay in iCellGluta cells for Neuron Count, Mundy Lab (AID 2284340).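 Also: cells fixed about 48 h after compound addition.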 The gist of the method:
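Neuron count read by automated high-content imaging of Hoechst 33342 and betaIII-tubulin/Alexa Fluor-488 labelling in human iPSC glutamatergic neurons. Activity fitted relative to DMSO.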

Assay [11] can be described thus: CCTE_Deisenroth_H295R-HTRF_384WELL_ESTRADIOL: CCTE's H295R-HTRF Assay Evaluation of Estradiol Concentration, Deisenroth Lab (AID 2284361; active = hit-call score of the fitted dose curve at least 0.9, where 1 is the maximum; inactive = score below 0.9). To be noted: actives raise or lower the signal. The procedure, abridged:
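H295R cells exposed 48 h to chemicals at 0.001 - 100 uM final (nine points, triplicate); estradiol in conditioned medium measured by HTRF immunoassay, fitted bidirectionally versus DMSO. Viability by CellTiter-Glo on same plates.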
A general note: In TR-FRET formats the signal depends on donor and acceptor labels being close together.

Assay [12] can be described thus: CCTE_Deisenroth_H295R-HTRF_384WELL_TESTOSTERONE: CCTE's H295R-HTRF Assay Evaluation of Testosterone Concentration, Deisenroth Lab (AID 2284373; active = hit-call score of the fitted dose curve at least 0.9, where 1 is the maximum; inactive = score below 0.9). The settings on record: actives raise or lower the signal. The gist of the method:
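H295R cells were acclimated 24 h, then exposed 48 h to nine concentrations (0.001–100 uM final) in technical triplicate, n=5. Testosterone in conditioned medium was measured by HTRF (em 620/665 nm). Fitting was bidirectional versus DMSO; CellTiter-Glo viability ran on the same plates.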

Assay [13] in a line: CCTE_Deisenroth_H295R-HTRF_384WELL_CTOX: Cytotoxicity Assessment in CCTE's H295R-HTRF Assay, Deisenroth Lab (AID 2284380). The gist of the method:
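H295R adrenocortical carcinoma cells plated 24 h, then exposed 48 h to nine-point series 0.001–100 uM final, triplicate, n=5. ATP measured by CellTiter-Glo 2.0 luminescence on same plates after medium collection; loss versus DMSO.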

A further assay concerns TTR (gene 7276). As to the kind of experiment: CCTE_GLTED_hTTR_0.5uM: CCTE's human Transthyretin (hTTR) Inhibition Assay, with 0.5uM TTR, Great Lakes Toxicology and Ecology Division (GLTED) Lab (AID 2284320; active = hit-call score of the fitted dose curve at least 0.9, where 1 is the maximum; inactive = score below 0.9). The gist of the method:
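Cell-free displacement assay in which human TTR at 0.5 uM was incubated with test chemical for 2 h. Displacement of the ANSA probe was read by fluorescence at 380 nm excitation/475 nm emission. Loss of signal was fitted in the positive direction versus DMSO.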

A short description of assay [14]: Tanguay_ZF_120hpf_MO24: Oregon State University Tanguay Lab 24 Hour Post-fertilization zebrafish Assay for Mortality (AID 2284389; active = hit-call score of the fitted dose curve at least 0.9, where 1 is the maximum; inactive = score below 0.9). The procedure, abridged: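 Dechorionated wild-type zebrafish embryos, 1 per well, statically exposed from 6 hpf at 28C, 0.64% DMSO final. Mortality scored as binary present/absent at 24 hpf by brightfield microscopy, relative to DMSO.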

Results filed as inconclusive are left out. The source made the active and inactive calls. The calls were made as follows, unless noted: active = hit-call score of the fitted dose curve at least 0.9, where 1 is the maximum; inconclusive = response in the unintended direction; inactive = score below 0.9. Peptide text beside a SMILES is read from it.

As usually defined, the AC50 is the midpoint of the concentration-response curve, whichever way the signal moves. In the case of `O=S(=O)(O)c1ccc(N=Nc2c(O)ccc3ccccc23)cc1`, the AC50 is 13.3 µM (active) in [1] and 19 µM (active) with SERPINA7 (gene 6906). In assay [2], the outcome was inactive.

Turning to `Cc1noc(NS(=O)(=O)c2ccc(N)cc2)c1C`, the result in assay [3] and in assay [4] was inactive.

On to `Oc1ccccc1Cc1ccccc1O`, for which the AC50 in the assay on SERPINA7 (gene 6906) is 8.67 µM (active).

Regarding `CC1(C)[C@@H]2CC[C@@]1(C)C(=O)C2`, the result in assay [5], in assay [6], in assay [7] and in assay [8] was inactive.

On to `CC(CCC(=O)O)(c1ccc(O)cc1)c1ccc(O)cc1`, for which the AC50 in the assay on SERPINA7 (gene 6906) was 37.7 µM (active).

Take `COc1cc(O)c(C(=O)c2ccccc2)cc1S(=O)(=O)O`: the AC50 in the assay on SERPINA7 (gene 6906) was 29.8 µM (active).

Turning to `CC(C)(c1ccccc1)c1ccc(Nc2ccc(C(C)(C)c3ccccc3)cc2)cc1`, the AC50 with SERPINA7 (gene 6906) was 25.2 µM (active).

For `CCCCOCCOC(=O)COc1ccc(Cl)cc1Cl`, the AC50 in the assay on SERPINA7 (gene 6906) was 12.7 µM (active).

As for `COC(=O)[C@H](Cc1ccccc1)NC(=O)[C@@H](N)CC(=O)O` (H-Asp-Phe-OMe), the outcome in assay [9], in [10] and in [4] was inactive.

Regarding `C=C[C@@]1(C)CC(=O)[C@]2(O)[C@@]3(C)[C@@H](O)CCC(C)(C)[C@@H]3[C@H](O)[C@H](OC(C)=O)[C@@]2(C)O1`, the figures for the AC50 in [1], in assay [11] and in [12] were 9.91 µM (active), 3.68 µM (active) and 0.566 µM (active), respectively. Also, the compound was called inactive in assay [2] and in assay [13].

In the case of `Oc1ccc(-c2ccccc2)c(Cl)c1`, the outcome in assay [1] and in assay [2] was inactive. In addition, the AC50 with SERPINA7 (gene 6906) was 15.4 µM (active).

On to `Cc1ccc(C)c(OCCCC(C)(C)C(=O)O)c1`, for which the AC50 in the assay with SERPINA7 (gene 6906) was 27 µM (active).

`C[N+](C)(C)CCCNS(=O)(=O)C(F)(F)C(F)(F)C(F)(F)C(F)(F)C(F)(F)C(F)(F)C(F)(F)C(F)(F)F`: the AC50 in the assay on TTR (gene 7276) was 1.04 µM (active). Moreover, in [14], the result was inactive.

With `CCCCNS(=O)(=O)c1ccc(C)cc1`, in the assay on SERPINA7 (gene 6906), the AC50 is 21.4 µM (active).

With `O=C(Oc1ccccc1)c1ccccc1O`, the AC50 with SERPINA7 (gene 6906) was 2.52 µM (active).

As for `CCCCCC[C@@H](O)C/C=C\CCCCCCCC(=O)OCC(O)CO` (some centres not stated), the AC50 with SERPINA7 (gene 6906) is 26.9 µM (active).

Regarding `CCOC(=O)C1=NOC(c2ccccc2)(c2ccccc2)C1`, in the assay with SERPINA7 (gene 6906), the AC50 was 2.68 µM (active).

With `CC(C)(C)NC(=O)[C@H]1CC[C@H]2[C@@H]3CC[C@H]4NC(=O)C=C[C@]4(C)[C@H]3CC[C@]12C`, the compound was classed as inactive in [1], in assay [2], in assay [11], in assay [12] and in assay [13].

In the case of `COc1ccc(C(=O)c2ccccc2)c(O)c1`, in the assay on SERPINA7 (gene 6906), the AC50 is 7.45 µM (active).

For the compound `Cc1ccc([N+](=O)[O-])cc1N`, the AC50 in the assay on SERPINA7 (gene 6906) was 50 µM (active).

For `O=C(O)C(F)(F)C(F)(F)C(F)(F)C(F)(F)C(=O)O`, the AC50 in the assay with TTR (gene 7276) was 5.53 µM (active). For the same compound, the result in assay [10], in assay [4] and in assay [14] was inactive.

For `O=C(OCCc1ccccc1)c1ccccc1`, in the assay on SERPINA7 (gene 6906), the AC50 was 22.6 µM (active).

Turning to `N#Cc1ccc(C(c2ccc(C#N)cc2)n2cncn2)cc1`, the outcome in assay [11], in assay [12] and in assay [13] was inactive.

Values taken from PubChem BioAssay (EPA / NIEHS).
